Assay [1] deals with Lysosomal acid glucosylceramidase (Homo sapiens) (UniProt P04062). Briefly: Glucocerebrosidase-p2 (AID 348; in the data active = potency below about 10 µM; note: potency is the fitted concentration of half-maximal effect). Particulars: purified GBA, blue fluorogenic substrate, 40 min. The essentials: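 Compounds titrated from 0.6 nM upwards against 0.2 nM enzyme in pH 5.9 citric acid/KH2PO4, taurocholate, tween-20; blue fluorogenic substrate 80 uM, 40 min room temperature, stopped and read Ex 365/Em 440 for AC50.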

Assay [2] in a line: AP1 Signaling Pathway (AID 357; active = well fitted curve in either direction with a large enough effect, not every such curve was filed as active;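 note: ME-180 reporter cells stimulated with EGF at its EC50 level; % is set by controls: 0 for no effect and ±100 for the full control effect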). Particulars: ME-180 AP-1-bla reporter, EGF-induced, beta-lactamase ratio, 5 h; at 7.69 µM (top of the series) unless noted. The essentials: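 In this screen, ME-180 cells in Opti-MEM with 0.5% dialyzed FBS received EC50 EGF and compound titrations for 5 h. AP-1 reporter beta-lactamase was detected via CCF4 ratio, giving AC50 for positive and negative modulators.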

Assay [3] has as its target Cytochrome P450 1A2 (Homo sapiens) (UniProt P05177). Briefly: p450-cyp1a2 (AID 410; calls by dose curve; note: potency is the fitted concentration of half-maximal effect). Particulars: recombinant CYP1A2, luciferin-ME demethylation, luminescence; series mostly up to 57 µM. The essentials:
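Luminescent readout of luciferin formed from Luciferin-ME by human CYP1A2; data normalized against complete inhibition by 57 uM furafylline. Enzyme 20nM, substrate 100uM at Km, 100mM KPO4 buffer, 60 min reaction at room temperature.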

The nature of assay [4]: NFAT Signaling Pathway (AID 444; active = well fitted curve in either direction with a large enough effect, not every such curve was filed as active;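 note: carbachol stimulus at about its EC50 of 1 µM final; % is set by controls: 0 for no effect and ±100 for the full control effect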). Particulars: Jurkat NFAT-bla M1, carbachol, beta-lactamase ratio, 5 h; at 7.69 µM (top of the series) unless noted. The essentials:
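Jurkat cells carrying an NFAT-driven β-lactamase reporter and co-transfected muscarinic M1 receptor were treated with compound plus carbachol (1 uM final, an EC50 level) for 5 h at 37 °C. CCF4 loading followed for 1 h at RT; 460/530 nm ratio gave %activity.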

Assay [5] can be described thus: Stat Signaling Pathway (AID 446; active = well fitted curve in either direction with a large enough effect, not every such curve was filed as active;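 note: ME-180 cervical cancer cells given 40 pM IL-6 alongside compound; SIE-controlled beta-lactamase reporter measured as 460/530 nm FRET emission ratio; % is set by controls: 0 for no effect and ±100 for the full control effect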). Particulars: ME-180 SIE beta-lactamase reporter, IL-6 stimulated, 5 h; at 7.69 µM (top of the series) unless noted. The essentials: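 ME-180 cells carrying a SIE-driven beta-lactamase reporter are stimulated with 40 pM IL-6 for 5 h at 37C in the presence of compound. The 460/530 nm FRET substrate ratio is read after 2.5 h at RT. Data are normalised to 300 pM IL-6 and to 125 nM JAK inhibitor controls.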

The target in assay [6] is Glucocorticoid receptor (Homo sapiens) (UniProt P04150). Briefly: GR-GFP Redistribution (AID 450;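 active = compounds whose dose series gives a full or clear partial fitted curve of increased nuclear translocation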; note: potency is the fitted concentration of half-maximal effect). Particulars: U2OS GR-GFP nuclear translocation, laser cytometry, 2 h.
The target is the same in assay [7]. Briefly: GR-EFC Redistribution (AID 451; calls by dose curve; note: potency is the fitted concentration of half-maximal effect). Particulars: CHO-K1 GR-EFC translocation, beta-gal luminescence, 2 h. The essentials:
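CHO-K1 cells stably expressing nuclear-localized β-gal enzyme acceptor and GR fused C-terminally to the enzyme donor fragment; ligand-driven nuclear translocation restores β-gal by complementation. Compounds titrated up to 46 uM final, 2 h at 37 °C; luminescence read.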

Assay [8] deals with Mitogen-activated protein kinase 10 (Mus musculus) (UniProt Q61831). Briefly: JNK3 AlphaScreen Assay (AID 530; active = well fitted curve in either direction with a large enough effect, not every such curve was filed as active;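 note: kinase came from lysate of stimulated human HepG2 cells; signal reports phosphorylation of biotinylated GST-cJun 1-79 at Ser73 with 10 µM ATP; % is set by controls: 0 for no effect and ±100 for the full control effect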). Particulars: JNK3 lysate, c-Jun phosphorylation; series mostly up to 57.1 µM. The essentials:
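Inhibitors reduce antibody binding to phosphorylated biotin-cJun, lowering AlphaScreen luminescence. Lysates from HepG2 cells pre-activated by IL-1beta plus TNF-alpha supplied JNK3; compounds were titrated.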
In general terms: Bead proximity is the source of the signal in Alpha formats.

Assay [9] addresses 3',5'-cyclic-AMP phosphodiesterase 4B (Homo sapiens) (UniProt Q07343). Briefly: qHTS Assay for Inhibitors of PDE-IV (AID 607; active = well fitted activation curve with a large enough effect in the main read-out, with a control signal flat, not every such curve was filed as active; note: % of control where 0% means no effect). Particulars: HEK293 ACTOne CNG channel cells, membrane potential fluorescence; series mostly up to 22.9 µM. The essentials: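 HEK293 ACTOne cells with CNG channel (1000/well), endogenous PDE4; membrane potential dye, compounds up to 22.9 uM final. Fluorescence Ex 535/Em 590; RO 20-1724 (100 uM final) as reference.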
(In general: Quantitative high-throughput screening tests each substance at several concentrations.)

In assay [10] the target is Cytochrome P450 3A4 (Homo sapiens) (UniProt P08684). Briefly: qHTS Assay for Inhibitors and Substrates of Cytochrome P450 3A4 (AID 884). Note: nearly all actives have a fitted effect of over 50% in size. Note: potency is the fitted concentration of half-maximal effect. Particulars: recombinant CYP3A4, Luciferin-PPXE luminescence; series mostly up to 57.1 µM. The essentials: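 20 nM human CYP3A4 with 25 uM Luciferin-PPXE (at KM) in 200 mM KPO4, preincubated 10 min with compound; NADPH regeneration started a 60 min RT reaction. Luciferin detected by luminescence, normalized to 57 uM ketoconazole as full inhibition.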

Assay [11] deals with Dual specificity protein kinase CLK4 (Homo sapiens) (UniProt Q9HAZ1). Briefly: qHTS Assay for Inhibitors of CDC-like Kinase 4 (ADP-Glo Assay) (AID 1771). Note: nearly all actives have a fitted effect of over 70% in size. Note: potency is the fitted concentration of half-maximal effect. Particulars: recombinant CLK4, ADP-Glo luminescence; series mostly up to 80 µM. An outline of the steps:
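Luminescence from ADP-Glo reports ADP produced by 25 nM Clk4 acting on 100 uM RS repeat peptide with 1 uM ATP over 1 hr at room temperature; residual ATP is depleted before ADP is converted to ATP for detection.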

The target in assay [12] is Ubiquitin carboxyl-terminal hydrolase 1 (Homo sapiens) (UniProt O94782). Briefly: Inhibitors of USP1/UAF1: Pilot qHTS (AID 504865). Note: nearly all actives have a fitted effect of over 35% in size. Note: potency is the fitted concentration of half-maximal effect. Particulars: purified USP1/UAF1, Ub-rhodamine cleavage fluorescence; series mostly up to 54.9 µM. An outline of the steps:
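USP1/UAF1 complex at 1 nM preincubated 15 min at room temperature with compound, then Ub-Rho substrate added at 150 nM final. Fluorescence (480/540 nm) read kinetically in 50 mM HEPES pH 7.8, 0.5 mM EDTA, 1 mM TCEP, 0.1 mg/ml BSA, 0.01% Tween-20.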

Assay [13] is described as follows: Primary qHTS for small molecule stabilizers of the endoplasmic reticulum resident proteome: Secreted ER Calcium Modulated Protein (SERCaMP) assay (AID 1508630). Note: % is set by controls: 0 for no effect and ±100 for the full control effect. Particulars: SH-SY5Y GLuc-SERCaMP (Gaussia luciferase released on ER calcium loss) secretion, thapsigargin, luminescence; series mostly up to 38.4 µM. An outline of the steps: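 GLuc-SERCaMP-expressing SH-SY5Y cells, pretreated 16 h with compound, are challenged with thapsigargin to empty ER calcium stores; after 4 h, coelenterazine is added directly to the medium and luminescence is imaged.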

In assay [14] the target is Cytochrome P450 3A4 (Homo sapiens) (UniProt P08684). Briefly: qHTS Assay for Activators of Cytochrome P450 3A4 (AID 885). Note: nearly all actives have a fitted effect of over 65% in size. Particulars: recombinant CYP3A4, Luciferin-PPXE luminescence, 60 min; series mostly up to 57.1 µM. An outline of the steps: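 Human CYP3A4 (20 nM) with Luciferin-PPXE at 25 uM (its KM) in 200 mM KPO4; 10 min compound preincubation, then NADPH regeneration and 60 min reaction at RT. Luciferin read by luminescence; normalized to 57 uM ketoconazole full inhibition.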

In assay [15] the target is Dual specificity protein kinase CLK4 (Homo sapiens) (UniProt Q9HAZ1). Briefly: qHTS Assay for Inhibitors of CDC-like Kinase 4 (ADP-FP Assay) (AID 1795). Note: nearly all actives have a fitted effect of over 60% in size. Note: potency is the fitted concentration of half-maximal effect. Particulars: Transcreener ADP fluorescence polarization; series mostly up to 50 µM. An outline of the steps:
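Recombinant Clk4 (6.25 nM) phosphorylated 100 uM RS repeat peptide with 1 uM ATP in 25 mM Tris pH 7.5, 10 mM MgCl2, 0.5 mM EGTA, 2.5 mM DTT, 0.01% Triton X-100 for 1 h. ADP was detected by Transcreener ADP2 competitive fluorescence polarization after 30 min at room temperature.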

Assay [16] concerns the target Cytochrome P450 2C19 (Homo sapiens) (UniProt P33261). Briefly: qHTS Assay for Inhibitors and Substrates of Cytochrome P450 2C19 (AID 899). Note: potency is the fitted concentration of half-maximal effect; nearly all actives have a fitted effect of over 60% in size. Particulars: recombinant CYP2C19, luciferin-H EGE luminescence; series mostly up to 57.1 µM. The essentials: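 NADPH-dependent conversion of Luciferin-H EGE (10uM, at KM) by 5nM enzyme in 50mM KPO4, 60 min at 37C following 10 min compound preincubation. Stopped with luciferin detection buffer; luminescence read after 20 min.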

SMILES strings stand for the structures. Values without a mark were called inactive. Records with an inconclusive call do not appear. Active and inactive are the calls of the source. Unless noted, calls come from the whole dose curve; as a rule, active = well fitted curve in the direction sought with a large enough effect; inconclusive = small, poorly fitted or top-dose-only effect, or another doubt; inactive = no such curve, though single readings can be large; an effect the other way counts as inactive or inconclusive. A value given as a limit tells only on which side of the number the result lay.

Chain of Lysosomal acid glucosylceramidase (Homo sapiens) (P04062 whole entry, looked up): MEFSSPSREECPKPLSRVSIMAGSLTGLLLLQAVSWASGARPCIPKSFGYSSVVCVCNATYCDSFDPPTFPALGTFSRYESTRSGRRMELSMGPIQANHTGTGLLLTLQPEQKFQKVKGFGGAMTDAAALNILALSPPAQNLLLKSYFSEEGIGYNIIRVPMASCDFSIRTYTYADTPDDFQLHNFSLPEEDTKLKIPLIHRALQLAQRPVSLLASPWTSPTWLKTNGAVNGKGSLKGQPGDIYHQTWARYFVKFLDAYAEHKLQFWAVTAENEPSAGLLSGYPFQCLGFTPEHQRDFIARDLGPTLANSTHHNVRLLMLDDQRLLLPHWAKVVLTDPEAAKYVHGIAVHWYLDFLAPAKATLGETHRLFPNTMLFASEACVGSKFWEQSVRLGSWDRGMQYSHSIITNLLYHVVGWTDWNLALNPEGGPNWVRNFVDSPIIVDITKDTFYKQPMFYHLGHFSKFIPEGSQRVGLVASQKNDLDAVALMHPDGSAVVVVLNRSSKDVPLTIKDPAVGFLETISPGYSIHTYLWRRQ
Chain of Cytochrome P450 3A4 (Homo sapiens) (P08684 whole entry, looked up): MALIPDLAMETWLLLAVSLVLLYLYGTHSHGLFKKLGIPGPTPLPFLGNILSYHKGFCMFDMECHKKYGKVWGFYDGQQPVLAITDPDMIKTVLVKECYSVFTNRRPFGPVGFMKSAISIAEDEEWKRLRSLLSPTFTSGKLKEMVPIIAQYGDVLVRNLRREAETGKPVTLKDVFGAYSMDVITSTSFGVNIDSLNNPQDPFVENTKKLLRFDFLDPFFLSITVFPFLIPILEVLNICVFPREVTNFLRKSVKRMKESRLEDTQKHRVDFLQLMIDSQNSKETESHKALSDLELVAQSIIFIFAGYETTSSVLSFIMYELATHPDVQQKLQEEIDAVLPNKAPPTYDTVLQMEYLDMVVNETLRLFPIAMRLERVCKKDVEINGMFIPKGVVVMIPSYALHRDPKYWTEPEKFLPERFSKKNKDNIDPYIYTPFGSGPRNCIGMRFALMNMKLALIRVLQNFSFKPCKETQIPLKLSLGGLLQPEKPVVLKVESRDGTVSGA
Chain of Cytochrome P450 1A2 (Homo sapiens) (P05177 whole entry, looked up): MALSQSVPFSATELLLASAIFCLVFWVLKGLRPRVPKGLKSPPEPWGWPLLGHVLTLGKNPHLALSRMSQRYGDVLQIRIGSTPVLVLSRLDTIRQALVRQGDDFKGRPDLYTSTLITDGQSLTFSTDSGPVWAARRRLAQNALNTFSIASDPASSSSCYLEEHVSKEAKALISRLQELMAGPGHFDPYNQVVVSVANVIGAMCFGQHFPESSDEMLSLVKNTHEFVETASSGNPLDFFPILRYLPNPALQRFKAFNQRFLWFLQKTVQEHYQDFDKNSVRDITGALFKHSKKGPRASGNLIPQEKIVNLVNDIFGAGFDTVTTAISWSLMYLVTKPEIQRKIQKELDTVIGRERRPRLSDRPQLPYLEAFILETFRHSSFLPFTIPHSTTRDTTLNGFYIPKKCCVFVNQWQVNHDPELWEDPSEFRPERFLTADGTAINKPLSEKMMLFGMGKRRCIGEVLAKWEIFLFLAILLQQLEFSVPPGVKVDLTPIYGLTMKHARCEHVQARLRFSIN
Chain of Dual specificity protein kinase CLK4 (Homo sapiens) (Q9HAZ1 whole entry, looked up): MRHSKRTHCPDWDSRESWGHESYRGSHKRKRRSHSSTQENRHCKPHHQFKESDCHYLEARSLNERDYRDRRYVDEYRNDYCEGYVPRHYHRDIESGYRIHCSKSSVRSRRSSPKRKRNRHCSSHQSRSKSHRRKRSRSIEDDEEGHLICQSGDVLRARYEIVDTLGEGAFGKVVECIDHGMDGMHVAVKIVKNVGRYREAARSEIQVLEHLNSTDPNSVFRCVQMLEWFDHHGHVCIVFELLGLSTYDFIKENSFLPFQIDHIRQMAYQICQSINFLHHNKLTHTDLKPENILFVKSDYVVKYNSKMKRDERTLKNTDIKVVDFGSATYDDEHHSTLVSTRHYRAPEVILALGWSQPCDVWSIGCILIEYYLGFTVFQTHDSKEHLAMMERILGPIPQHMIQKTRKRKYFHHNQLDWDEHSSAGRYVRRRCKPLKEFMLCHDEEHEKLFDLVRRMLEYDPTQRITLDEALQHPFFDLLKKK
Chain of Glucocorticoid receptor (Homo sapiens) (P04150 whole entry, looked up): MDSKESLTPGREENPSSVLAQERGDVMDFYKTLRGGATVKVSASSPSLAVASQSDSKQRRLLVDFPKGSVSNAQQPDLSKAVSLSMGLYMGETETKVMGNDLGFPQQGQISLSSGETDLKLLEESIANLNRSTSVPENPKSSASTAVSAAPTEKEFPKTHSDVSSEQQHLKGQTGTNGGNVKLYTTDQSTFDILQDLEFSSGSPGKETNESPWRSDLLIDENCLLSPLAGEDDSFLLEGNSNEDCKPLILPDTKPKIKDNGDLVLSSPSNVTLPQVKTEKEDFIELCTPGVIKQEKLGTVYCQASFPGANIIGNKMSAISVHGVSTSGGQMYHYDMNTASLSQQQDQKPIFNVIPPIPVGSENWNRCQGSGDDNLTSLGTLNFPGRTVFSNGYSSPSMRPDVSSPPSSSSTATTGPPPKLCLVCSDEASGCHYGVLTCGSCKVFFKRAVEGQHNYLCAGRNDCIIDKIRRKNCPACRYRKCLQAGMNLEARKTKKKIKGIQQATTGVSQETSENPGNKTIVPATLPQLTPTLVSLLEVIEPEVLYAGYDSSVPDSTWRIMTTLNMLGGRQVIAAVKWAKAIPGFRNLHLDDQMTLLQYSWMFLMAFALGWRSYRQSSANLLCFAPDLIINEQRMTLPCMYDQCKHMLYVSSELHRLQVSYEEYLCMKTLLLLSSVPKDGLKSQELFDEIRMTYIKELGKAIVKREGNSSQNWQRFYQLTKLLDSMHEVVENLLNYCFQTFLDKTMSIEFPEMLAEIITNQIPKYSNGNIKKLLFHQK
Chain of 3',5'-cyclic-AMP phosphodiesterase 4B (Homo sapiens) (Q07343 whole entry, looked up): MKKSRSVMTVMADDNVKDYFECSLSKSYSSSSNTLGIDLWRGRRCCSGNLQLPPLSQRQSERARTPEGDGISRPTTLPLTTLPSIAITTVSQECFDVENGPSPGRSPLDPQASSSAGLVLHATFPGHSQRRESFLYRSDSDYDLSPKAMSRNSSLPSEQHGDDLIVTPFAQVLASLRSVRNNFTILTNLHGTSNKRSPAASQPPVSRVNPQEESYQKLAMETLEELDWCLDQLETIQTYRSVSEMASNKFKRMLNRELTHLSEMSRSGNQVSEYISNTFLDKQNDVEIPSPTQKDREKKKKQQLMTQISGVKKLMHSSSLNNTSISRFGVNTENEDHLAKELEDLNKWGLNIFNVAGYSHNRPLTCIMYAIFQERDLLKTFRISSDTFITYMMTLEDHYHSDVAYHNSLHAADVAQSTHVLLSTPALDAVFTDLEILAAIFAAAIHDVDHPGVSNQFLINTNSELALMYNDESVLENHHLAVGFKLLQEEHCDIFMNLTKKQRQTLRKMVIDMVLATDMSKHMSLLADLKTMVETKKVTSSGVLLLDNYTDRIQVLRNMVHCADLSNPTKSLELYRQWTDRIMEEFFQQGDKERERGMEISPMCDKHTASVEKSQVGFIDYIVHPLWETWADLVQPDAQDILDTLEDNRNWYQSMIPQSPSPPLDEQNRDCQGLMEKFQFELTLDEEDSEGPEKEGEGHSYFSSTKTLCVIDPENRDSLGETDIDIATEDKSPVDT
Chain of Ubiquitin carboxyl-terminal hydrolase 1 (Homo sapiens) (O94782 whole entry, looked up): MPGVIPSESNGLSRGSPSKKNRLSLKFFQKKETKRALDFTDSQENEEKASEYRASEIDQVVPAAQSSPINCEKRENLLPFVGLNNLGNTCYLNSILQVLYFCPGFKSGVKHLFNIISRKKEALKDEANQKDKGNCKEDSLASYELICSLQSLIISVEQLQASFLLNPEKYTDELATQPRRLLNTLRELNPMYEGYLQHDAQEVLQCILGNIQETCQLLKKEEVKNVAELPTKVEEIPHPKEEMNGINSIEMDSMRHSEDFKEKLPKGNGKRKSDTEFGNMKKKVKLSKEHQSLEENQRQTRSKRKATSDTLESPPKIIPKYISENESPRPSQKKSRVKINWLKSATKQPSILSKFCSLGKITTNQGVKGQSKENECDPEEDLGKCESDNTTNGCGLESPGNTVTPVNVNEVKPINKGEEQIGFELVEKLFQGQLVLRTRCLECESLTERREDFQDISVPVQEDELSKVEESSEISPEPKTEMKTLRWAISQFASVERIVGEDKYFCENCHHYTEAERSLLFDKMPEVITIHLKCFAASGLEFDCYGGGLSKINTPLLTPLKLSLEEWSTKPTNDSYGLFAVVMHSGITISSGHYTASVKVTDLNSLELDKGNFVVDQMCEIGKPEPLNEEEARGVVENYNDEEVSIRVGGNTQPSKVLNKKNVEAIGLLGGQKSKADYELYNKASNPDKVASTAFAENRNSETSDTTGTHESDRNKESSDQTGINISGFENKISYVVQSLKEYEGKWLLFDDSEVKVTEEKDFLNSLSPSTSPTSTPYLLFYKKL
Chain of Cytochrome P450 2C19 (Homo sapiens) (P33261 whole entry, looked up): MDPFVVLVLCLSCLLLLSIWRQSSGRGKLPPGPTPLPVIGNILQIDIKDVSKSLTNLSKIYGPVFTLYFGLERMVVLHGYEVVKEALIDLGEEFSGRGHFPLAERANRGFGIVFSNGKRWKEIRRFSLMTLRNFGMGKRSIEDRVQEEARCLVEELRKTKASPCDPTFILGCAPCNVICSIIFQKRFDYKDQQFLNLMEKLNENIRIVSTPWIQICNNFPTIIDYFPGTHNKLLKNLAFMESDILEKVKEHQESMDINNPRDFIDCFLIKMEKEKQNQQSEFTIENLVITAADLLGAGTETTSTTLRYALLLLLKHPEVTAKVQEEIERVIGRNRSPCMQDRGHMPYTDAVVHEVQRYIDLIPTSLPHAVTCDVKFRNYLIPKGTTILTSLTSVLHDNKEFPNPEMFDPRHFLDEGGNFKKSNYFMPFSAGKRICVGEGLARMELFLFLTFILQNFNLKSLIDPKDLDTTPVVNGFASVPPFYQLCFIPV

On to `Cc1cnc(CNc2cc(-c3ccccc3Cl)ncn2)cn1`, for which the Potency was > 11.4 µM in assay [1]; 15.8 µM (active) in assay [3]; > 46 µM in [6]; > 46 µM in assay [7]; 20 µM (active) in [11]. The activity change, negative = inhibition was 2.27% in assay [2] and 3.5% in [4]. For the same compound, the activity, negative = inhibition in [5] is 2.17%. Moreover, the Potency entry in assay [8], in assay [9], in assay [10] and in [12] was “inactive” each time. In addition, the result in assay [13] was inactive.
On to `COc1cccc(-c2nccc(NCc3cnc(C)cn3)n2)c1`, for which the Potency in [1] is > 11.4 µM; in [3], 0.501 µM (active); in [6] it was > 46 µM; in [10], 6.31 µM (active); in assay [11], 28.2 µM (active). The results for the activity change, negative = inhibition in assay [2] and in assay [4] were 2.41% and -1.09%, respectively. Moreover, the activity, negative = inhibition in assay [5] is 13.7%. Moreover, the Potency entry in [8], in assay [9], in assay [14], in [15] and in [12] was “inactive” in each case. Moreover, the outcome in [13] was inactive.
`CNc1nc(-c2cccc(C#N)c2)nc2ccccc12`: the Potency was > 11.4 µM in [1]; 0.0794 µM (active) in assay [3]; > 46 µM in assay [6]; > 46 µM in [7]; 7.94 µM (active) in [16]; 11.2 µM (active) in assay [11]. Also, the activity change, negative = inhibition was -15.2% in assay [2] and 2.31% in [4]. Further, the activity, negative = inhibition in assay [5] is 6.92%. Moreover, the Potency entry in assay [8], in assay [9], in assay [14] and in assay [12] was “inactive” in each case. Moreover, in assay [13], the outcome was inactive.
Regarding `COCCn1c(=O)c(-c2ccc(Cl)cc2)nc2cnc(N(C)C)nc21`, the values for the activity change, negative = inhibition in assay [2] and in assay [4] were -3.17% and -3.15%, respectively. The values for the Potency in assay [3], in assay [6] and in [7] were 1 µM (active), > 9.22 µM and > 46 µM, respectively. Also, the Potency entry in assay [9], in assay [11], in assay [15] and in assay [12] was “inactive” each time. In addition, the outcome in [13] was inactive.
In the case of `CN(C)C(=O)c1ccc(-c2cncnc2Nc2ccc(F)cc2)cc1`, the activity change, negative = inhibition was -12.8% in [2] and 5.12% in assay [4]. Further, the activity, negative = inhibition in assay [5] was 9.71%. The Potency in assay [6] was > 46 µM; in [7], > 46 µM; in [11] it was 25.1 µM (active). The Potency entry in [8], in assay [15] and in [12] was “inactive” in each case. Besides, the result in assay [13] was inactive.
In the case of `CCNc1ncc2nc(-c3ccc(F)cc3)c(=O)n(-c3ccc(OC)cc3)c2n1`, the values for the Potency in assay [1], in assay [3] and in assay [6] were > 11.4 µM, 6.31 µM (active) and > 9.22 µM, respectively. The activity change, negative = inhibition in [2] is -1.24%. The activity, negative = inhibition in [5] is 20.4%. In addition, the Potency entry in assay [8], in [14], in assay [11], in [15] and in assay [12] was “inactive” each time. Besides, in [13], the result was inactive.
Regarding `CC(=O)NCCNc1ncnc2ccc(-c3ccccc3C(F)(F)F)cc12`, the Potency was > 11.4 µM in [1]; 10 µM (active) in [3]; > 46 µM in [6]; > 46 µM in assay [7]; 6.31 µM (active) in assay [10]; 31.6 µM (active) in assay [11]. Besides, the activity change, negative = inhibition in [2] was 12.5%; in assay [4], 6.87%. Moreover, the Potency entry in [8], in assay [14], in assay [15] and in assay [12] was “inactive” throughout. For the same compound, the result in assay [13] was inactive.
Consider `Fc1ccc(Nc2ccnc(-c3ccc4c(c3)OCO4)n2)cc1`, for which the Potency was > 11.4 µM in assay [1]; 0.631 µM (active) in assay [3]; > 46 µM in [6]; > 46 µM in assay [7]; 2 µM (active) in [10]; 2 µM (active) in [16]. Further, the Potency in [11] was 31.6 µM (active). For the same compound, the values for the activity change, negative = inhibition in assay [2] and in assay [4] were 8.72% and -0.562%, respectively. Also, the activity, negative = inhibition in assay [5] is -6.41%. For the same compound, the Potency entry in assay [8], in assay [14] and in assay [15] was “inactive” throughout. Also, the outcome in assay [13] was inactive.
`COc1ccc2[nH]cc(CCNc3cc(-c4ccccc4Cl)ncn3)c2c1`: the Potency in assay [1] was > 11.4 µM; in [6], > 46 µM; in assay [7], > 46 µM; in [11] it was 12.6 µM (active); in assay [15] it was 12.6 µM (active); in assay [12] it was 20 µM (active). Also, the results for the activity change, negative = inhibition in [2] and in assay [4] were 0.747% and 9.26%, respectively. The activity, negative = inhibition in [5] was -11.7%. Also, the Potency entry in [8] and in assay [9] was “inactive” throughout. Further, the result in [13] was inactive.

The values above are taken from PubChem BioAssay (NCATS).
